According to PubChem BioAssay (NCATS):
Records with an inconclusive call do not appear. Active and inactive are the calls of the source. Calls come from the whole dose curve; as a rule, active = well fitted curve in the direction sought with a large enough effect; inconclusive = small, poorly fitted or top-dose-only effect, or another doubt; inactive = no such curve, though single readings can be large; an effect the other way counts as inactive or inconclusive.

How the values were obtained:
[1] = Cell Viability - LYMP2-001 (AID 921); note: series mostly up to about 92 µM; nearly all actives have a fitted effect of over 70% in size
Outline: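 qHTS, 1536-well; lymphoblastoid cells, 24 hr compound, 37 C; ATP by CellTiter-Glo, 30 min RT; luminescence; Hill-fit AC50.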

[2] = MultiTox-Fluor Cytotoxicity Assay - LYMP1-001 - Dead Cells (AID 946)
Outline: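 In this qHTS, 15 uM tetraoctylammonium bromide defined 100% and DMSO defined basal activity. Lymphoblastoid cells (LYMP1-001, 2500 per well) received compound for 16 hr at 37 C before a fluorogenic dead-cell substrate readout at 485/520 nm.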

[3] = MultiTox-Fluor Cytotoxicity Assay - LYMP1-001 - Live Cells (AID 947)
[4] = Cell Viability - LYMP1-002 - Assay at 16 hr (AID 948)
Outline: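 Acute cytotoxicity is scored as a concentration-dependent fall in intracellular ATP in a human lymphoblastoid line (LYMP1-002) after 16 hr compound exposure at 37 C, measured by luciferase luminescence.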

[5] = MultiTox-Fluor Cytotoxicity Assay - LYMP1-002 - Live Cells (AID 955);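 note: cells exposed to compound for 16 hours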
Outline: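 In this qHTS viability format, lymphoblastoid cells (LYMP1-002, human) received compound for 16 hr at 37 C. Fluorogenic GF-AFC cleavage by viable cells was detected at 405/510 nm after 1 h at room temperature.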

[6] = MultiTox-Fluor Cytotoxicity Assay - LYMP1-003 - Dead Cells (AID 961); note: nearly all actives have a fitted effect of over 70% in size
Outline: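 Acute toxicity is scored as increased dead-cell protease activity in human lymphoblastoid LYMP1-003 cells after 16 h compound exposure in complete culture medium. Activity is normalized to DMSO basal and 15 uM tetraoctylammonium bromide as full response.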

[7] = MultiTox-Fluor Cytotoxicity Assay - LYMP1-003 - Live Cells (AID 962);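 note: cells exposed to compound for 16 hours at 37 °C; cytotoxic hits lower the live-cell protease signal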
Outline: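 Human lymphoblastoid line LYMP1-003 in complete culture medium, treated 16 hr with titrated compounds. Viable cells quantified via cell-permeant GF-AFC substrate fluorescence; AC50 derived by Hill fitting.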

[8] = Cell Viability - LYMP1-003 - Assay at 24 hr (AID 963)
Outline: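 The lymphoblastoid line was treated with titrated compounds for 24 hours, and viable cell number estimated from luciferase-based ATP luminescence.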

[9] = Cell Viability - LYMP1-003 - Assay at 40 hr (AID 964); note: series mostly up to about 92 µM; nearly all actives have a fitted effect of over 60% in size
Outline: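 Acute toxicity is scored as a concentration-dependent loss of intracellular ATP in LYMP1-003 cells (2500/well, complete medium) after 40 hr at 37 C, measured by CellTiter-Glo luminescence; AC50 values derive from standard Hill modelling.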

[10] = Cell Viability - LYMP2-005 (AID 967); note: series mostly up to about 92 µM
Outline: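 qHTS viability screen in LYMP2-005 cells: 24 h at 37 C with compound, ATP luminescence via CellTiter-Glo, AC50 from Hill curves.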

[11] = Cell Viability - LYMP2-009 (AID 968); note: series mostly up to about 92 µM; nearly all actives have a fitted effect of over 55% in size
[12] = Cell Viability - LYMP2-011 (AID 969); note: nearly all actives have a fitted effect of over 60% in size
Outline: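 Cells seeded at 2500 per well rest 5 hr before compound addition, then incubate 24 hr at 37 C. CellTiter-Glo reagent is added for 30 min at room temperature before luminescence detection.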

[13] = Cell Viability - LYMP2-013 (AID 970); note: series mostly up to about 92 µM; nearly all actives have a fitted effect of over 55% in size
Outline: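 In complete culture medium, human lymphoblastoid cells were dosed for 24 hr at 37 C, with tetraoctylammonium bromide (6.4pM to 92 uM) as positive control. Viability reflects luciferase-based ATP signal; AC50 derived from concentration-response curves.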

[14] = Cell Viability - LYMP2-015 (AID 971); note: nearly all actives have a fitted effect of over 55% in size
Outline: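 AC50 values reflect Hill-model fits of ATP-based luminescence (CellTiter-Glo) from a human lymphoblastoid line, 2500 cells/well, treated 24 hr at 37 C.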

[15] = Cell Viability - LYMP2-017 (AID 972);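 note: series mostly up to about 92 µM; cells exposed to compound for 24 hours at 37 °C; nearly all actives have a fitted effect of over 55% in size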
Outline: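 In this qHTS format, lymphoblastoid cells in complete medium receive test compound for a day at 37 C before ATP content is quantified by luciferase luminescence. Reported AC50 figures come from standard Hill-equation curve fitting.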

[16] = Cell Viability - LYMP2-019 (AID 973); note: nearly all actives have a fitted effect of over 55% in size
Outline: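 AC50 values come from Hill-equation modelling of qHTS concentration-response curves, where viability is measured as luciferase-based ATP luminescence in the lymphoblastoid line after 24 hr compound exposure in complete culture medium.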

[17] = Cell Viability - LYMP2-021 (AID 974)
Outline: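 In qHTS format, compounds are tested against 2500 lymphoblastoid cells per well for 24 h; viable cell number is inferred from ATP-driven luciferase light, and Hill-equation fitting yields AC50 values.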

[18] = Cell Viability - LYMP2-023 (AID 975)
Outline: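 In this qHTS, ATP-based luciferase luminescence (CellTiter-Glo) is quantified in human lymphoblastoid cells after 24 hr compound treatment at 37 C; tetraoctylammonium bromide serves as positive control. Concentration-response curves are Hill-fitted to give AC50.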

[19] = Cell Viability - LYMP2-025 (AID 976); note: series mostly up to about 92 µM
Outline: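 Luminescent ATP readout after 24 hr treatment of a human lymphoblastoid line (LYMP2-025, 2500 cells/well, 37 C). Reagent developed 30 min at room temperature; AC50 fitted with the Hill equation.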

[20] = Cell Viability - LYMP2-002 (AID 977);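 note: series mostly up to about 92 µM; compound exposure lasted 24 h at 37 °C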
Outline: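 Human lymphoblastoid cells, 2500/well, complete medium; 5 h 37 C settle; compound 24 h 37 C; CellTiter-Glo, 30 min RT; luminescence. Decrease in ATP = cytotoxicity; AC50 via Hill equation.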

[21] = Cell Viability - LYMP2-006 (AID 978); note: series mostly up to about 92 µM; nearly all actives have a fitted effect of over 60% in size
Outline: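 Concentration-dependent loss of intracellular ATP in a human lymphoblastoid line after 24 hr treatment at 37 C was measured by CellTiter-Glo luminescence, with AC50 values obtained from standard Hill-equation modelling.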

[22] = Cell Viability - LYMP2-007 (AID 979);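 note: cells exposed to compound for 24 h before reading; nearly all actives have a fitted effect of over 60% in size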
Outline: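 Measured via luciferase-based ATP quantitation: lymphoblastoid cells, 24 hr compound exposure at 37 C, AC50 from Hill fits.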

[23] = Cell Viability - LYMP2-008 (AID 980); note: nearly all actives have a fitted effect of over 60% in size
Outline: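 Measured: ATP-dependent luminescence, proportional to viable cell number, in human lymphoblastoid cells treated 24 hr with compound in complete culture medium. Values are AC50s from Hill-equation modelling of qHTS titrations.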

[24] = Cell Viability - LYMP2-010 (AID 981)
Outline: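 This 24 hr viability screen uses LYMP2-010 lymphoblastoid cells, quantifies ATP via luciferase luminescence, and derives AC50 from Hill fits of qHTS concentration-response data.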

[25] = Cell Viability - LYMP2-012 (AID 982)

Measured: Potency

C=CCc1ccc(OC)c(OC)c1
inactive: all assays above
